Out of some 77,000 compounds screened, about 4,600 (6%) were called active. About 1% were inconclusive and are not listed. Many of the other results were omitted from the sample, so actives are more common in it than they were. Unmarked numbers belong to inactive results.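 Rule for the calls: active = mean inhibition above about 93%, with at least 55% of replicates each passing it (limit read from the data, passing the limit was not always enough); inconclusive = only one of those two conditions holds; inactive = neither condition holds.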
Experiment: growth inhibition of T. cruzi in host fibroblasts – cell-based, beta-gal Tulahuen parasites, NIH3T3 host, luminescence, primary screen (AID 624255)
Conditions: T. cruzi beta-gal in NIH3T3, GalScreen luminescence, 90 h; at 8.34 µM; active compounds read high

Row | SMILES | inhibition
1 | C[C@@H]1CN([C@H](C)CO)C(=O)Cc2cc(NC(=O)Nc3ccc(C(F)(F)F)cc3)ccc2O[C@H]1CN(C)Cc1ccc(-c2ccccc2)cc1 | 67.4%
2 | O=C(Nc1cccc(Cl)c1)N1C[C@@H]2[C@H](c3ccccc31)[C@H](CO)N2C(=O)C1CC1 | 45%
3 | COCC(=O)Nc1ccc2c(c1)C(=O)N(C)C[C@@H](OC)[C@@H](C)CN(CC1CCCCC1)[C@@H](C)CO2 | 5.52%
4 | CCC(=O)N(C)C[C@@H]1Oc2cc(C#CCN(C)C)ccc2S(=O)(=O)N([C@H](C)CO)C[C@H]1C | 101% (active)
5 | O=C(Cc1ccccn1)N[C@H]1CC[C@@H](CC(=O)N2CCCCC2)O[C@@H]1CO | -26%
6 | CCCC#Cc1ccc([C@@H]2[C@H](CO)N3CCCCN(S(=O)(=O)c4ccccc4F)C[C@@H]23)cc1 | 37.8%
7 | CC(C)CC#Cc1cnc2c(c1)C(=O)N([C@H](C)CO)C[C@H](C)[C@@H](CN(C)C(=O)Cc1cccnc1)O2 | 3.64%
8 | Cc1ccccc1-c1ccc([C@H]2[C@H]3CN(S(=O)(=O)c4ccc(F)cc4)CCCCN3[C@H]2CO)cc1 | 111% (active)
9 | Cc1ccc(S(=O)(=O)N(C)C[C@H]2OCCCC[C@H](C)Oc3ccc(NS(=O)(=O)c4c(C)noc4C)cc3C(=O)N([C@H](C)CO)C[C@@H]2C)cc1 | -43.8%
10 | COC(=O)C[C@@H]1C[C@H]2c3cc(NC(=O)Nc4ccc(F)cc4)ccc3O[C@H]2[C@@H](CO)O1 | -1.42%
11 | O=S(=O)(Cc1ccccc1)N1CCCCN2[C@@H](CO)[C@H](c3ccc(-c4ccccc4)cc3)[C@@H]2C1 | 110% (active)
12 | COc1ccc(S(=O)(=O)Nc2ccc3c(c2)CC(=O)N([C@H](C)CO)C[C@H](C)[C@H](CN(C)Cc2ccc(C(F)(F)F)cc2)O3)cc1 | 75%
13 | C/C=C/c1ccc2c(c1)O[C@@H](CN(C)C(=O)c1ccccn1)[C@H](C)CN([C@@H](C)CO)S2(=O)=O | 11.4%
14 | CN(C)CC(=O)N1CCCCN2[C@@H](CO)[C@H](c3ccc(-c4cccnc4)cc3)[C@@H]2C1 | 73.9%
15 | N#C[C@H]1[C@@H](c2ccc(C3=CCCCC3)cc2)[C@@H](CO)N1C(=O)Cc1ccncc1 | 57.5%
16 | COCC(=O)N(C)C[C@@H]1Oc2ncc(C#Cc3ccccc3OC)cc2C(=O)N([C@@H](C)CO)C[C@H]1C | 113% (active)
17 | C[C@@H]1CN([C@@H](C)CO)S(=O)(=O)c2ccc(C#CCN(C)C)cc2O[C@H]1CN(C)C(=O)C1CC1 | 94.7% (active)

Source: PubChem BioAssay AID624255 (Broad Institute, 2012)
